Experimental data published in PubChem BioAssay AID743358 (Broad Institute, 2014).
Calls of active or inactive are those of the source.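 How the source made its calls: active means ATP signal drop in HepG2 cells with fitted half-maximal concentration at most twice the top tested dose; inconclusive means flat curve losing 30 to 70% signal, or poor fit; inactive means the rest.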

Assay: HepG2 cell cytotoxicity, dose response, cytotoxicity control, luminescence, dry powder, set 9 (AID 743358)
Details: HepG2 viability, ATP luminescence, 72 h; series mostly up to 26 µM
In the case of `CN1c2ccc(-c3cccc(F)c3)cc2[C@H]2[C@H](CCN2C(=O)CCCCCCN)[C@H]1CO`, the outcome is reported as “inactive”. With `CNS(=O)(=O)c1ccc(N2CCN(C(=O)c3ccc4c(c3)OCO4)CC2)cc1` the outcome was “inactive”. In the case of `CN1c2ccc(-c3cccc(F)c3)cc2[C@@H]2[C@@H](CCN2C(=O)c2ccc3c(c2)OCO3)[C@@H]1CO`, the outcome is reported as “inactive”. For `CCCNC(=O)N1CC[C@@H]2[C@@H](CO)N(C)c3ccc(-c4ccc(F)cc4)cc3[C@@H]21`, the outcome was “inactive”. In the case of `CN1c2ccc(-c3cccc(F)c3)cc2[C@@H]2[C@@H](CCN2C(=O)c2ccc3c(c2)OCO3)[C@H]1CO`, the outcome is reported as “inactive”. For `CN1c2ccc(-c3ccc(F)cc3)cc2[C@H]2[C@H](CCN2C(=O)Cc2ccccn2)[C@H]1CO`, the outcome was “inactive”. With `CCC(=O)N1CC[C@@H]2[C@@H](CO)N(C)c3ccc(-c4ccc(F)cc4)cc3[C@@H]21` the outcome was “inactive”. With `CC(C)NC(=O)N1CC[C@@H]2[C@@H](CO)N(C)c3ccc(-c4ccc(F)cc4)cc3[C@@H]21` the outcome was “inactive”. With `CN1c2ccc(-c3cccc(F)c3)cc2[C@H]2[C@H](CCN2C(=O)Cc2cccnc2)[C@H]1CO` the outcome was “inactive”. With `CN(C)C(=O)c1ccc(N2CCN(C(=O)c3ccc4c(c3)OCO4)CC2)cc1` the outcome was “inactive”. With `COCC(=O)N1CC[C@@H]2[C@@H](CO)N(C)c3ccc(-c4cccc(F)c4)cc3[C@@H]21` the outcome was “inactive”. With `COc1ccccc1NC(=O)N1CC[C@@H]2[C@@H](CO)N(C)c3ccc(-c4ccc(F)cc4)cc3[C@@H]21` the outcome was “inactive”. In the case of `CCCCCCCC(=O)N1CC[C@@H]2[C@@H](CO)N(C)c3ccc(-c4cccc(F)c4)cc3[C@@H]21`, the outcome is reported as “inactive”. With `CN1c2ccc(-c3cccc(F)c3)cc2[C@H]2[C@H](CCN2C(=O)c2ccc3c(c2)OCO3)[C@@H]1CO` the outcome was “inactive”. For `CN1c2ccc(-c3cccc(F)c3)cc2[C@H]2[C@H](CCN2C(=O)CCCCCCC(=O)O)[C@H]1CO`, the outcome was “inactive”. For `CC(=O)c1ccc(N2CCN(C(=O)c3ccc4c(c3)OCO4)CC2)cc1`, the outcome was “inactive”. In the case of `CC(=O)c1ccc(N2CCN(C(=O)c3ccccc3Cl)CC2)cc1`, the outcome is reported as “inactive”.
